Measured values taken from PubChem BioAssay (EPA / NIEHS).
The source made the active and inactive calls. Rule for the calls: active = hit-call score of the fitted dose curve at least 0.9, where 1 is the maximum; inactive = score below 0.9.

Assay: ATG_Ets_CIS: Attagene CIS-FACTORIAL HepG2 Assay for human Erythroblast Transformation Specific (ETS) (AID 2282941)
Conditions: HepG2 ETS cis-reporter transcription, actives raise or lower the signal
Experimental: ATG_CIS is a cell-based, multiplexed-readout assay that uses HepG2, a human liver cell line, with measurements taken at 24 hours after chemical dosing in a 24-well plate.ATG_Ets_CIS is one of 52 assay component(s) measured or calculated from the ATG_CIS assay. It is designed to make measurements of mRNA induction, a form of inducible reporter, as detected with fluorescence intensity signals by Reverse transcription polymerase chain reaction (RT-PCR) and Capillary electrophoresis technology.Data from the assay component ATG_Ets_CIS was analyzed into 1 assay endpoint. This assay endpoint, ATG_Ets_CIS, was analyzed with bidirectional fitting relative to DMSO as the negative control and baseline of activity. Using a type of inducible reporter, measures of mRNA for gain or loss-of-signal activity can be used to understand the reporter gene at the transcription factor-level as they relate to the gene ETS1. Furthermore, this assay endpoint can be referred to as a primary readout, because this assay has produced multiple assay endpoints where this one serves a reporter gene function. To generalize the intended target to other relatable targets, this assay endpoint is annotated to the dna binding intended target family, where the subfamily is winged helix-turn-helix.
Human liver HepG2 cells are transiently transfected with multiple reporter transcription units (MRTUs) in 6-well plates using FuGene 6 reagent (Roche; 3 ml FuGene/1 mg DNA). The MRTU constructs are regulated by a cis-regulating element (promoter). […] A major difference between the CIS and TRANS system is that in CIS activities of endogenous TFs are measured, whereas the TRANS assay evaluates changes in activities of exogenous, chimeric NR-Gal4 proteins. […] At the end of 24 hour incubation, total RNA was isolated using TriZol reagent (Invitrogen). The isolated RNA is then reverse-transcribed using oligo(dT) primer and Mo-MLV reverse transcriptase (Invitrogen) with DNAse I (Ambion) treatment for 30 min. The one-tenth of the produced cDNA was amplified by PCR using Taq DNA polymerase (Invitrogen) and two reporter sequence-specific primers. The PCR products were fluorescently labeled by primer extension with 6-arboxyfluorescein (6-FAM) 5'-labeled reporter sequence-specific primer (2 min at 95 C, 20 s at 68 C and 10 min at 72 C) and these products were digested with 5U of HpaI (New England Biolabs) for 2h at 37 C. The fragments were purified using Qiaquick PCR columns (Qiagen), analyzed on an ABI 3130xL genetic analyzer (Applied Biosystems) with peak positions identified by using a set of X-rhodamine (ROX)-labeled MapMarker1000 molecular weight standards (BioVentures). The raw capillary electrophoresis data was processed using Attagraph software (Attagene).

Compound | AC50 | outcome
CNCCCC12CCC(c3ccccc31)c1ccccc12 | 11.1 µM (active) | –
O=C(COc1ccc(Cl)cc1)N1CCN(Cc2ccc3c(c2)OCO3)CC1 | – | inactive
Clc1sc(Cl)c(Cl)c1Cl | – | inactive
CC(=O)OCCC(C)CC(C)(C)C (stereo not given) | – | inactive
CCCCCC(=O)OCCc1ccccc1 | – | inactive
CCCCCCCCCCCCN(CCCCCCCCCCCC)CCCCCCCCCCCC | – | inactive
Nc1nc2ccc([N+](=O)[O-])cc2s1 | – | inactive
O=C(O)CCSCCC(=O)O | – | inactive
O=C(Nc1ccccc1)c1cc([N+](=O)[O-])ccc1Cl | – | inactive
OCCOc1cccc(OCCO)c1 | – | inactive
CC1(C)C(=O)N(Br)C(=O)N1Cl | – | inactive
c1ccc2c(c1)c1cccc3ccc4cccc2c4c31 | – | inactive
CC(C)(Oc1ccc(CCNC(=O)c2ccc(Cl)cc2)cc1)C(=O)O | – | inactive
O=C[C@H](O)[C@H](O)[C@H](O)CO | – | inactive
[Ca+2] | – | inactive
Cc1ccc(C=O)s1 | – | inactive
Cc1ccc2n[nH]nc2c1 | – | inactive
CC(C)=CCC[C@H](C)CC=O | – | inactive
CC(C)=CCC/C(C)=C/COC=O | – | inactive
CO[Si](CCCn1c(=O)n(CCC[Si](OC)(OC)OC)c(=O)n(CCC[Si](OC)(OC)OC)c1=O)(OC)OC | – | inactive

Compound | AC50 | outcome
CCCCCCCCCCN | – | inactive
CN(C)c1ccc(O)c2c1C[C@H]1C[C@H]3[C@H](N(C)C)C(=O)C(C(N)=O)=C(O)[C@@]3(O)C(=O)C1=C2O | – | inactive
C=CC(C)(CCC=C(C)C)OC=O (stereo not given) | – | inactive
CC(C)(C)c1n[nH]c(=S)n(N)c1=O | – | inactive
BrC1CCC(Br)C(Br)CCC(Br)C(Br)CCC1Br (stereo not given) | 143 µM (active) | –
CC(=O)C=CC1=C(C)CCCC1(C)C | – | inactive
Cc1ccc(C(=O)O)o1 | – | inactive
C=COCCOCCOCCOC=C | – | inactive
Nc1cc([N+](=O)[O-])ccc1O | – | inactive
CC1CCC(C(C)CS)CC1S (stereo not given) | – | inactive
COc1ccc(Cl)cc1C | – | inactive
C[C@H]1C[C@H]2[C@@H]3CCC4=CC(=O)C=C[C@]4(C)[C@@]3(F)[C@@H](O)C[C@]2(C)[C@@]1(O)C(=O)COP(=O)(O)O | – | inactive
O=c1cc(-c2ccccc2)oc2cc(O)cc(O)c12 | – | inactive
OC1C(O)C(O)C(O)C(O)C1O (stereo not given) | – | inactive
O=c1[nH]c(=O)n([C@H]2CCCO2)cc1F | – | inactive
CC1(CO)CN(c2ccccc2)NC1=O (stereo not given) | – | inactive
CC(O)C(C)O (stereo not given) | – | inactive
Cc1c(N(C)C)c(=O)n(-c2ccccc2)n1C | – | inactive
CC1CCC(C(C)(C)O)CC1 (stereo not given) | – | inactive
COC(=O)Cc1cccc2ccccc12 | – | inactive
